# In ChEMBL document CHEMBL1961873, “Compounds: GSK PKIS; Assays: Nanosyn kinase panel” (2012):
# Key:
# [1] = molecular target: T1, Ephrin type-B receptor 2 (Homo sapiens) (UniProt P29323); settings: at 1 µM
# T1 sequence (whole entry): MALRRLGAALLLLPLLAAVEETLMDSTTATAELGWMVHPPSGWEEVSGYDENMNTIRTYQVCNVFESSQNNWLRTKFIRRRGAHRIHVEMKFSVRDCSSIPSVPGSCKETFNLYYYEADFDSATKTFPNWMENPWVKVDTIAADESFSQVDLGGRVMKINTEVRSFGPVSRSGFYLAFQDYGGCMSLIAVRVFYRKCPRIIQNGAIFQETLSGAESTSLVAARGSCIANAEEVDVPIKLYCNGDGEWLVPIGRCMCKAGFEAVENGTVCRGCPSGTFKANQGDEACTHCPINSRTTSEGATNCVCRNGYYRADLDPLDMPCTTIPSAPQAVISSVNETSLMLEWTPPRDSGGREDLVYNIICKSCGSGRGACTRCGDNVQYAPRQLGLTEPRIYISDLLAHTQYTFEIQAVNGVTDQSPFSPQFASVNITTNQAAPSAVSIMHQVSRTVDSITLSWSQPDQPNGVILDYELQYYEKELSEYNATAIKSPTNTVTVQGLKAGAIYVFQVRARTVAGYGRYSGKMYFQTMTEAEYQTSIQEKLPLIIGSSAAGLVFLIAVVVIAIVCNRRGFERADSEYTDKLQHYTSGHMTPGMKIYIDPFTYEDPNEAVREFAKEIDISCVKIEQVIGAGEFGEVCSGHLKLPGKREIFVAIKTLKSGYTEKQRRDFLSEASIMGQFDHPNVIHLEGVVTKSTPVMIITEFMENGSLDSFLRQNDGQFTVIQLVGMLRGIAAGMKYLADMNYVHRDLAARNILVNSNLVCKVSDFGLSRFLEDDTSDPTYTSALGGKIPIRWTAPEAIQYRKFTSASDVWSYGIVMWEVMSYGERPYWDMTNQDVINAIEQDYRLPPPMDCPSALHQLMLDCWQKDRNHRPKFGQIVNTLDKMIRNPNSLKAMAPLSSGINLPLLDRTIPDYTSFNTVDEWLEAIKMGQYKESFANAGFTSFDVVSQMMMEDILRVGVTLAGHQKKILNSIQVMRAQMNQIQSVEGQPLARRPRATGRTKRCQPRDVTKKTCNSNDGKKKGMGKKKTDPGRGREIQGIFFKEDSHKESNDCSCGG
# [2] = molecular target: T2, Ephrin type-B receptor 3 (Homo sapiens) (UniProt P54753); settings: at 0.1 µM
# T2 sequence (whole entry): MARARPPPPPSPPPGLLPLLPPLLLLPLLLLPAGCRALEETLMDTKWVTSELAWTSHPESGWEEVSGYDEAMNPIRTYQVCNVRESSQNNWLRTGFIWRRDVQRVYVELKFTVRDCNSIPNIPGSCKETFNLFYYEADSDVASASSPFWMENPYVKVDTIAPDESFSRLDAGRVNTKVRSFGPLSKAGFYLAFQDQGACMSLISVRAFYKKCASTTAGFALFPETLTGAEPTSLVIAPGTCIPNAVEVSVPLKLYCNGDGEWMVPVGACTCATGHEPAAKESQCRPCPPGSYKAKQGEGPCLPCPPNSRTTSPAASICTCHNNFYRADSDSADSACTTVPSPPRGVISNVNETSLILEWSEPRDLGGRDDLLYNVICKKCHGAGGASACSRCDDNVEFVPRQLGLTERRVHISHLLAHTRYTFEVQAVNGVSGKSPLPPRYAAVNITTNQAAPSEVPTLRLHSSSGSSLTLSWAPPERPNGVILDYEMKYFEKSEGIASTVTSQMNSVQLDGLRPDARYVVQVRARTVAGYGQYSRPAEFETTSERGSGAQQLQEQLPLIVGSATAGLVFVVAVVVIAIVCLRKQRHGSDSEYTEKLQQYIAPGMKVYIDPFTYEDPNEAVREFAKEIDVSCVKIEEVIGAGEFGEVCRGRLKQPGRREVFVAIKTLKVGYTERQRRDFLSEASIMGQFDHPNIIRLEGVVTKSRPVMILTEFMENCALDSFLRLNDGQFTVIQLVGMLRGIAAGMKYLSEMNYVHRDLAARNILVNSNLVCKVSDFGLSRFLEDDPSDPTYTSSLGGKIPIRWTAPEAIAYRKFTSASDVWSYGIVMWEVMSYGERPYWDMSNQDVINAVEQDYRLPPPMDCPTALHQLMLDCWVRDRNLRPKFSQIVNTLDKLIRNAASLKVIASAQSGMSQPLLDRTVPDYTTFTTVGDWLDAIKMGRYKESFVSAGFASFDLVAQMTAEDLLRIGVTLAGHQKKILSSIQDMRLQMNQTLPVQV
# [3] = molecular target: T2, Ephrin type-B receptor 3 (Homo sapiens); settings: at 1 µM
# [4] = molecular target: T3, Ephrin type-B receptor 4 (Homo sapiens) (UniProt P54760); settings: at 0.1 µM
# T3 sequence (whole entry): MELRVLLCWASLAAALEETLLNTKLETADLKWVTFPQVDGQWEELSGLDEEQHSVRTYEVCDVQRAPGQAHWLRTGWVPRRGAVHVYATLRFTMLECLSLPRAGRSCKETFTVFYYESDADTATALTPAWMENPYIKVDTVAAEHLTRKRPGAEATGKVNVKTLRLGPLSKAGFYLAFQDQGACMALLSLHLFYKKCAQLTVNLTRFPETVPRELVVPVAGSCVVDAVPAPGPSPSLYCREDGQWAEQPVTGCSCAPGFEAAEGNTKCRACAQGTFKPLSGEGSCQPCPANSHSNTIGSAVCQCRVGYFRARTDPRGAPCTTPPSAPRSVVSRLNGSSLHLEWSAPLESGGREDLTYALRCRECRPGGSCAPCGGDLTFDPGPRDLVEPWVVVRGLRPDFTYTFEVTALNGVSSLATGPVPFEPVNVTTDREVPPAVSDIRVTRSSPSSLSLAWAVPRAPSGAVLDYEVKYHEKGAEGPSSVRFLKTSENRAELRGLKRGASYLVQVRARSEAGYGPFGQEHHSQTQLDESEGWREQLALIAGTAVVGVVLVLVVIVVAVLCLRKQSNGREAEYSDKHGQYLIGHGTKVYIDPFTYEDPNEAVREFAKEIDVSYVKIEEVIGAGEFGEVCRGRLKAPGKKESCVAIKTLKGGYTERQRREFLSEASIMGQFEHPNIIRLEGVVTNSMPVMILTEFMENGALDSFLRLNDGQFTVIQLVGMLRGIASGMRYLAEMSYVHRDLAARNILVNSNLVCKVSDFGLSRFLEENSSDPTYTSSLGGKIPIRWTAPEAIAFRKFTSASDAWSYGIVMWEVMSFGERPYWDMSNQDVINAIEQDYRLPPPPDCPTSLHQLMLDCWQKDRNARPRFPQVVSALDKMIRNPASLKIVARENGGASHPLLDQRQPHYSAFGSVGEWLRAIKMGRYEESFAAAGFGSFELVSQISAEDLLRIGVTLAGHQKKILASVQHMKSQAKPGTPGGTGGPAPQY
# [5] = molecular target: T3, Ephrin type-B receptor 4 (Homo sapiens); settings: at 1 µM
# [6] = molecular target: Receptor tyrosine-protein kinase erbB-2 (Homo sapiens) (UniProt P04626); settings: at 0.1 µM
# [7] = molecular target: Receptor tyrosine-protein kinase erbB-2 (Homo sapiens) (UniProt P04626); settings: at 1 µM
# [8] = molecular target: Receptor tyrosine-protein kinase erbB-4 (Homo sapiens) (UniProt Q15303); settings: at 0.1 µM
# [9] = molecular target: Receptor tyrosine-protein kinase erbB-4 (Homo sapiens) (UniProt Q15303); settings: at 1 µM
# [10] = molecular target: Tyrosine-protein kinase Fer (Homo sapiens) (UniProt P16591); settings: at 0.1 µM
# Sequence of Tyrosine-protein kinase Fer (Homo sapiens) (P16591 whole entry, looked up): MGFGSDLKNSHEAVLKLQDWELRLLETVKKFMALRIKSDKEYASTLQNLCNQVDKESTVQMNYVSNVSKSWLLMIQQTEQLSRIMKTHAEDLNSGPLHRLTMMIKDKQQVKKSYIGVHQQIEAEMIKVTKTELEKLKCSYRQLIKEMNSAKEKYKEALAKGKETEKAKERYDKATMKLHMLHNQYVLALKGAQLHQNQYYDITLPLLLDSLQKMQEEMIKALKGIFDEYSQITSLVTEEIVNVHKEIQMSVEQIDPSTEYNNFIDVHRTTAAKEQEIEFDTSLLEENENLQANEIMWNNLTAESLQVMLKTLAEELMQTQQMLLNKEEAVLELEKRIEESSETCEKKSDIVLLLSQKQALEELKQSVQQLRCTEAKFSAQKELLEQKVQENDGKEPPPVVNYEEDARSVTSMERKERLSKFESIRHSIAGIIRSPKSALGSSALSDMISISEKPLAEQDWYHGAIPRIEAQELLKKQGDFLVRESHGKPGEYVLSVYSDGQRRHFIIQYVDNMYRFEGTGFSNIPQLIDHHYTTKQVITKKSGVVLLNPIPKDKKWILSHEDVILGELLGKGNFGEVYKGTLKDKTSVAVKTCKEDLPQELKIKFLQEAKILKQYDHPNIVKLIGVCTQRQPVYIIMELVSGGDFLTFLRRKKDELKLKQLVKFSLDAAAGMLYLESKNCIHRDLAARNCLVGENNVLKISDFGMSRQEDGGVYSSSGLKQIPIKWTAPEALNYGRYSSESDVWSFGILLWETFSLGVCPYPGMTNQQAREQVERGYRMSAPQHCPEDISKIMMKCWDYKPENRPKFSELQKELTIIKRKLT
# [11] = molecular target: Tyrosine-protein kinase Fer (Homo sapiens) (UniProt P16591); settings: at 1 µM
# [12] = molecular target: Tyrosine-protein kinase Fes/Fps (Homo sapiens) (UniProt P07332); settings: at 0.1 µM
# Sequence of Tyrosine-protein kinase Fes/Fps (Homo sapiens) (P07332 whole entry): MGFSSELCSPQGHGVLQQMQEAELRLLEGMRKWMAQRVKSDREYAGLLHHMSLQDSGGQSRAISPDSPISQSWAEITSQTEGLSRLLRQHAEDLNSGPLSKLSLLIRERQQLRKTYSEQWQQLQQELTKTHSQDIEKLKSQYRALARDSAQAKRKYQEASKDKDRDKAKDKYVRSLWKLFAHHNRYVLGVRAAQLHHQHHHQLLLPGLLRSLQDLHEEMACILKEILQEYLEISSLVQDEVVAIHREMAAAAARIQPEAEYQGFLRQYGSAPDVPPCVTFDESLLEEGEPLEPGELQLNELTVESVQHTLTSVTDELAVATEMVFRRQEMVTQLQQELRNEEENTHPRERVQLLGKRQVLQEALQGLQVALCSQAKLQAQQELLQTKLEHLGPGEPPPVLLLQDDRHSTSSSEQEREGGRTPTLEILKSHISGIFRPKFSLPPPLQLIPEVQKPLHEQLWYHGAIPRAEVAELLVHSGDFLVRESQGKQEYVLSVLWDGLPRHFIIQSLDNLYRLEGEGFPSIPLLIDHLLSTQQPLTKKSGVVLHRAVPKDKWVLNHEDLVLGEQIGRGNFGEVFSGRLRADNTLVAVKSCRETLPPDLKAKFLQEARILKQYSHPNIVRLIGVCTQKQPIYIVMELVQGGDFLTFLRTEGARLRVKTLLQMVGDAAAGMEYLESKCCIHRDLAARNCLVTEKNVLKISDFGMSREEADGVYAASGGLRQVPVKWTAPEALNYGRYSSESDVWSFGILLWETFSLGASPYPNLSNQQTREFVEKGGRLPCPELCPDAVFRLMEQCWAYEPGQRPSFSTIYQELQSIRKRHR
# [13] = molecular target: Tyrosine-protein kinase Fes/Fps (Homo sapiens) (UniProt P07332); settings: at 1 µM
# [14] = molecular target: Fibroblast growth factor receptor 1 (Homo sapiens) (UniProt P11362); settings: at 0.1 µM
# Sequence of Fibroblast growth factor receptor 1 (Homo sapiens) (P11362 22-822 limits assumed): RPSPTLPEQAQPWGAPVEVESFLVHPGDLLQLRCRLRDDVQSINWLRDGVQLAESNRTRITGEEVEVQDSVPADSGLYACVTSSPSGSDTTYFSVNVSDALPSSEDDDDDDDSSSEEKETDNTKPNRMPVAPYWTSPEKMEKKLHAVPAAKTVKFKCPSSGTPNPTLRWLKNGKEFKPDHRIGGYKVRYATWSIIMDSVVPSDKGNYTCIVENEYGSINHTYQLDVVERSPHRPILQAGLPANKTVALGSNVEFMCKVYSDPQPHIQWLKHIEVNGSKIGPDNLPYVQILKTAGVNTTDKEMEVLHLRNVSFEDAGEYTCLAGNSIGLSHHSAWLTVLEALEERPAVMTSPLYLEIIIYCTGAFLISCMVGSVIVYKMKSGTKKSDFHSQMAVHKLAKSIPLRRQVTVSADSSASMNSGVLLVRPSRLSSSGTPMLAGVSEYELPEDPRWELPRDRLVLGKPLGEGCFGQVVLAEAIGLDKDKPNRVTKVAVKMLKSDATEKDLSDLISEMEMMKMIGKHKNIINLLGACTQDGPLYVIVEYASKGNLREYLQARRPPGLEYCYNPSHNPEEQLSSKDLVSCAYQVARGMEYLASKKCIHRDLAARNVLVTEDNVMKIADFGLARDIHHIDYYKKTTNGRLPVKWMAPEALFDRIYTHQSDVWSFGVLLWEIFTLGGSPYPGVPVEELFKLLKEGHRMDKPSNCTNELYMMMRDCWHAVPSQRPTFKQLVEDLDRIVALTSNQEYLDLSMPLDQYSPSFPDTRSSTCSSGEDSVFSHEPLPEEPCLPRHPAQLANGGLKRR
# [15] = molecular target: Fibroblast growth factor receptor 1 (Homo sapiens) (UniProt P11362); settings: at 1 µM
# [16] = molecular target: Fibroblast growth factor receptor 2 (Homo sapiens) (UniProt P21802); settings: at 0.1 µM
# Sequence of Fibroblast growth factor receptor 2 (Homo sapiens) (P21802 22-821 limits assumed): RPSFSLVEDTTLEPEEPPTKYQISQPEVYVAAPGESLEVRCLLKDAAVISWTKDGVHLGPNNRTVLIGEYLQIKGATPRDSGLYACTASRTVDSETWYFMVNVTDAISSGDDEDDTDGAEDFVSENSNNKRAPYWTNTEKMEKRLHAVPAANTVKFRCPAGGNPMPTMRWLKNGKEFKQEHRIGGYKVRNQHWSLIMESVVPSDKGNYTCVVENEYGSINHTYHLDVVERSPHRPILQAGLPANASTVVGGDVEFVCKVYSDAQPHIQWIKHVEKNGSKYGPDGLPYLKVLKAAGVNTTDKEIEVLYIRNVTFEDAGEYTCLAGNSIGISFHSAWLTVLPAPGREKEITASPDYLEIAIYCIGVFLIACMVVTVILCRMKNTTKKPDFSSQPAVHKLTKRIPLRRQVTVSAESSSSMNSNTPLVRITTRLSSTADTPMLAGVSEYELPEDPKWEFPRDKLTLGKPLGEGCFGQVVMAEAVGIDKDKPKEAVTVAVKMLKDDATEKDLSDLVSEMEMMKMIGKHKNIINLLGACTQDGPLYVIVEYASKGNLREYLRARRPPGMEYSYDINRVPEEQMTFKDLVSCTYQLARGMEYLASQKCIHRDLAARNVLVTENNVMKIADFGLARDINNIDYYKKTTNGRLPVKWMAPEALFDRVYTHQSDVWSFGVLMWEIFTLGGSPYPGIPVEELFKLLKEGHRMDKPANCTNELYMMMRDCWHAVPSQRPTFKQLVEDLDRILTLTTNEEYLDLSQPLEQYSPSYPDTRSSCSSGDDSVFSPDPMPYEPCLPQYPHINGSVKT
# [17] = molecular target: Fibroblast growth factor receptor 2 (Homo sapiens) (UniProt P21802); settings: at 1 µM
# [18] = molecular target: Fibroblast growth factor receptor 3 (Homo sapiens) (UniProt P22607); settings: at 0.1 µM
# Sequence of Fibroblast growth factor receptor 3 (Homo sapiens) (P22607 23-806 limits assumed): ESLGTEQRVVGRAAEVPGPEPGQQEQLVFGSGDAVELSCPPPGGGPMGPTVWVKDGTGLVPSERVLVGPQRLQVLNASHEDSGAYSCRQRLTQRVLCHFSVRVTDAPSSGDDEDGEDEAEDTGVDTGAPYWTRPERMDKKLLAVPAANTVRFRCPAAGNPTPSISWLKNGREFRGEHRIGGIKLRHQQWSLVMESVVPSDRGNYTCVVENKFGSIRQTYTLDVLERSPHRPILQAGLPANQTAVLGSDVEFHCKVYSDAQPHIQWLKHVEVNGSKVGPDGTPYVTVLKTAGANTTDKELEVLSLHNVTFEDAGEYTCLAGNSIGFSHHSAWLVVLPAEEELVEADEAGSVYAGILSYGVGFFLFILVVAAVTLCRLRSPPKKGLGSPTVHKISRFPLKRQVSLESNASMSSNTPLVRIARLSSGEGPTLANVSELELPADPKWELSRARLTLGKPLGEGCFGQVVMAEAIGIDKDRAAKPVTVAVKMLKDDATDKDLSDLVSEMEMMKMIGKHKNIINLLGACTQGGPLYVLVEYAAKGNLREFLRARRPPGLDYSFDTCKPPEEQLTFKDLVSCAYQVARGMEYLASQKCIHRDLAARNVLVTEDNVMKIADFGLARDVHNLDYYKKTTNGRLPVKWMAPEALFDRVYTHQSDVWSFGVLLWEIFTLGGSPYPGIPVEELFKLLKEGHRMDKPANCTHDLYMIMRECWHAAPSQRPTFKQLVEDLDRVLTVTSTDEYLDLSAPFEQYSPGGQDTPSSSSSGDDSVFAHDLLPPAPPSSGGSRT
# [19] = molecular target: Fibroblast growth factor receptor 3 (Homo sapiens) (UniProt P22607); settings: at 1 µM
# [20] = molecular target: Fibroblast growth factor receptor 4 (Homo sapiens) (UniProt P22455); settings: at 0.1 µM;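 further: values are mean percent inhibition of FGFR4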
# Sequence of Fibroblast growth factor receptor 4 (Homo sapiens) (P22455 22-802 limits assumed): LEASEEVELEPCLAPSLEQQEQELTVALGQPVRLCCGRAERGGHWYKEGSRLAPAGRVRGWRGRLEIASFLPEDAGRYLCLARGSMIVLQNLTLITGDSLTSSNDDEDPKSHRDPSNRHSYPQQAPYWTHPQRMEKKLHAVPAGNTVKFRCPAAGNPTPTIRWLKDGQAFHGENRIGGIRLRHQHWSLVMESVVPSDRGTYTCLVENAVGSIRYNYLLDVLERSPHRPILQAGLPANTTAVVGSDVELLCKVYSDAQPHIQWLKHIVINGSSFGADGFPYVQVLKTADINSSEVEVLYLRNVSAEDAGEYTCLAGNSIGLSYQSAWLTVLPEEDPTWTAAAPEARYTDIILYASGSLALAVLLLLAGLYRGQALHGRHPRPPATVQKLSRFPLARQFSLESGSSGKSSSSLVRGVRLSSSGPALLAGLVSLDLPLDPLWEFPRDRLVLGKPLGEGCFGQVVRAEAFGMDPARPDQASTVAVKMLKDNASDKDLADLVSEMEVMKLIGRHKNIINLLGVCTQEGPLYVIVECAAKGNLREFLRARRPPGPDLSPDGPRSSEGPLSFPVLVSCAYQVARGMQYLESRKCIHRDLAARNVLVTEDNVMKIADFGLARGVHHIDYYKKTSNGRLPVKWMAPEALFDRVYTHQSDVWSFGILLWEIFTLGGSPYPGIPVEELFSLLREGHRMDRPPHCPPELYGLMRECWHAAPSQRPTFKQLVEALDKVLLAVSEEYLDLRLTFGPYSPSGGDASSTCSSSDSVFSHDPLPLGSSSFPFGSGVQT
Structure (SMILES),inhibition [1],inhibition [2],inhibition [3],inhibition [4],inhibition [5],inhibition [6],inhibition [7],inhibition [8],inhibition [9],inhibition [10],inhibition [11],inhibition [12],inhibition [13],inhibition [14],inhibition [15],inhibition [16],inhibition [17],inhibition [18],inhibition [19],inhibition [20]
Nc1nc(-c2ccc(F)cc2)c(-c2ccc3ncccc3n2)s1,15.2%,5.51%,5.14%,1.8%,5.58%,4.65%,6.61%,16.8%,48.5%,2.2%,11.1%,3.07%,4.26%,4.21%,4.14%,4.62%,11.8%,8.15%,11.4%,1.96%
COc1cc2c(cc1Nc1nc(Nc3ccsc3C(N)=O)c3cc[nH]c3n1)N(C(=O)CN(C)C)CCC2(C)C,9.01%,–,-7.19%,2.71%,2.72%,2.91%,-0.07%,14.2%,36.4%,95.5%,94.8%,76.5%,79.4%,7.38%,4.2%,5.74%,13.5%,9.36%,7.81%,-6.03%
Nc1nc(-c2cccc(Cl)c2)c(-c2ccc3ncccc3n2)s1,15.5%,5.95%,5.53%,2.58%,3.57%,2.61%,5.7%,–,28.1%,4.91%,3.32%,3.08%,4.47%,3.71%,7.27%,5.51%,7.42%,4.38%,8.26%,-1.18%
COc1cc2ncn(-c3cc(OCc4ccccc4C(F)(F)F)c(C(=O)N(C)C)s3)c2cc1OC,3.29%,2.32%,0.33%,-1.02%,1.55%,0.2%,-1.05%,2.15%,–,-0.2%,3.02%,0.2%,0.64%,-1.23%,10.3%,2.76%,20.8%,1.53%,8.98%,-1.7%
COC(=O)c1sc(-n2cnc3cc(OC)c(OC)cc32)cc1OCc1ccccc1C(F)(F)F,10.3%,7.34%,6.47%,2.86%,3.16%,3.29%,-2.49%,8.62%,11%,1.07%,4.19%,3.47%,3.74%,3.22%,12.9%,3.5%,23%,6.13%,13.9%,-3.87%
COc1ccc2c(-c3ccnc(Nc4cccc(OC(F)(F)F)c4)n3)cnn2n1,14.9%,3.51%,5.86%,0.79%,4.73%,1.6%,2.79%,8.76%,9.71%,4.88%,16.5%,3.41%,8.88%,1.54%,0.82%,11.6%,6.91%,5.66%,6.19%,1.76%
O=C(O[C@H]1CN[C@H](C#Cc2cc3ncnc(Nc4ccc(Cc5ccccc5)cc4)c3s2)C1)N1CCOCC1,6.03%,4.37%,3.49%,-0.73%,1.41%,–,–,112%,107%,-1.21%,-0.65%,1.87%,1.71%,1.97%,2.47%,2.52%,1.51%,1.73%,0.73%,4.79%
CCNC(=O)O[C@H]1CN[C@H](C#Cc2cc3ncnc(Nc4ccc(OCc5cccc(F)c5)c(Cl)c4)c3s2)C1,4.8%,3.91%,5.16%,3.25%,4.36%,8.63%,60.4%,94.2%,101%,4.88%,-0.34%,2.67%,3.23%,3.91%,4.51%,2.71%,4.31%,4.87%,4.14%,1.14%
CNC(=O)c1cc(-c2ccc(F)cc2)cc(-c2ccc(S(=O)(=O)N3CCCC3)cc2)c1N,5.41%,0.26%,3.7%,1.99%,2.03%,2.24%,7.8%,5.77%,10.4%,2.99%,2.21%,2.25%,1.64%,3.72%,5.1%,9.77%,5.71%,4.56%,3.99%,2.78%
FC(F)(F)c1cccc(-c2nn3ncccc3c2-c2ccnc(Nc3ccc4c(c3)OCCO4)n2)c1,18.1%,5.94%,3%,2.8%,21.3%,1.37%,11.4%,48.3%,81.5%,0.32%,10.8%,1.96%,3.62%,2.8%,5.15%,1.92%,9.05%,4.74%,7.93%,0.03%
Fc1ccc(-c2nn3ncccc3c2-c2ccnc(Nc3ccc4c(c3)OCCO4)n2)cc1,73.6%,–,16.2%,20.1%,64.8%,11%,41.4%,84.3%,94.6%,1.71%,13.8%,3.45%,6.43%,4.68%,15.9%,5.02%,23.5%,4.66%,13.5%,-2%
CN(C)CCOc1ccc(-c2nc(-c3ccncc3)c(-c3ccc4c(c3)CC/C4=N\O)[nH]2)cc1,11.7%,3.83%,3.2%,1.85%,2.33%,2.46%,2.61%,10%,15%,1.86%,5.81%,2.16%,2.53%,6.05%,2.14%,4.67%,4.48%,5.89%,4.69%,0.23%
CNC(=O)c1cccc(C#Cc2cncnc2Nc2ccc(OCc3cccc(F)c3)c(Cl)c2)c1,6.47%,0.65%,1.29%,-1.02%,0.31%,-1.06%,23.7%,17.6%,58.4%,1.71%,2.2%,0.17%,1.47%,-1.46%,0.26%,0.94%,8.07%,1.87%,–,0.5%
COC(=O)Nc1nc2ccc(Oc3ccc(NC(=O)Nc4cccc(Cl)c4)cc3)cc2[nH]1,68%,4.58%,5.18%,4.66%,14.4%,-0.47%,5.3%,6.76%,9.87%,1.61%,2.41%,1.11%,0.57%,2.31%,9.33%,2.67%,2.53%,2.97%,2.72%,0.5%
